In PubChem BioAssay (NCI):
Compounds without any hit were thinned out: in the full panel of roughly 79,000, 15% have a hit. Active and inactive are the calls of the source. Rule as the data show it: active = growth inhibition above about 70%; inactive = the rest.

Assays:
[1] = NCI Yeast Anticancer Drug Screen. Data for the rad52 strain (AID 147);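 also: 0% = growth of vehicle-treated control cultures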; details: S. cerevisiae rad52 mutant growth inhibition, hits give high values
Method in brief: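 Compounds are applied to a genetically defined yeast strain lacking normal DNA damage repair, and inhibition of growth is expressed relative to cultures given vehicle only.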

[2] = NCI Yeast Anticancer Drug Screen. Data for the wt1 strain (AID 149);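 also: 0% = growth of vehicle-treated wt1 cultures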; details: S. cerevisiae wt1 strain (SPY 50644) growth inhibition, hits give high values
Method in brief: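 Each compound is tested on wt1 yeast and the loss of growth versus vehicle gives the inhibition value.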

[3] = NCI Yeast Anticancer Drug Screen. Data for the rad50EPP+ strain (AID 151);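 also: 0% = growth of vehicle-treated control cultures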; details: S. cerevisiae rad50 mutant strain, hits give high values
Method in brief: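 Compounds were applied to the rad50EPP+ yeast strain, which bears a defined DNA repair alteration, and growth inhibition was determined relative to vehicle-treated cultures.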

[4] = NCI Yeast Anticancer Drug Screen. Data for the mgt1 strain (AID 153); details: S. cerevisiae mgt1 mutant growth inhibition, hits give high values
Method in brief: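 Strain: mgt1 yeast, one of a set carrying defined DNA damage repair or cell cycle control alterations. Compound-treated growth compared with vehicle.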

[5] = NCI Yeast Anticancer Drug Screen. Data for the rad50 strain (AID 155);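 also: 0% = growth of vehicle-only cultures of the same strain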; details: S. cerevisiae rad50 strain growth inhibition, hits give high values
Method in brief: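 Vehicle-treated cultures provide the reference for the growth inhibition reported for compound-exposed, repair-deficient yeast.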

[6] = NCI Yeast Anticancer Drug Screen. Data for the mec2-1 strain (AID 157); details: S. cerevisiae mec2-1 strain, hits give high values
Method in brief: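 Strain: mec2-1 (DNA repair/cell cycle alteration). Compound exposure, then growth measured; inhibition expressed relative to vehicle.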

[7] = NCI Yeast Anticancer Drug Screen. Data for the sgs1 mgt1 strain (AID 161);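 also: 0% = growth of cultures given vehicle only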; details: S. cerevisiae sgs1 mgt1 strain, hits give high values
Method in brief: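 Read-out: growth inhibition vs vehicle controls. Cells: mutant yeast strain deficient in DNA damage repair.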

[8] = NCI Yeast Anticancer Drug Screen. Data for the CLN2oe strain (AID 163);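 also: 0% = growth of vehicle-only control cultures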; details: S. cerevisiae CLN2oe strain, hits give high values
Method in brief: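 Growth of a genetically modified yeast strain is measured after compound exposure and compared with cultures given vehicle alone.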

[9] = NCI Yeast Anticancer Drug Screen. Data for the cln2 rad14 strain (AID 165);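 also: 0% = growth equal to vehicle treated cultures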; details: S. cerevisiae cln2 rad14 strain, hits give high values
Method in brief: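 Compounds are applied to the cln2 rad14 yeast strain, and growth is then compared with that of vehicle-treated cultures to give inhibition.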

[10] = NCI Yeast Anticancer Drug Screen. Data for the bub3 strain (AID 167); details: S. cerevisiae bub3 mutant strain, hits give high values
Method in brief: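 Mutant yeast screening strain plus compound; vehicle-treated cultures serve as the 0% inhibition reference.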

[11] = NCI Yeast Anticancer Drug Screen. Data for the wt2 strain (AID 169); details: S. cerevisiae wt2 strain growth inhibition, hits give high values
Method in brief: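 This strain belongs to a panel of yeast strains with defined genetic alterations in DNA damage repair or cell cycle control. Compounds are applied, and growth inhibition is measured against vehicle-treated cultures.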

[12] = NCI Yeast Anticancer Drug Screen. Data for the mlh1 strain (AID 171);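 also: 0% = growth of vehicle-treated control cultures of the same strain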; details: S. cerevisiae mlh1 strain growth inhibition, hits give high values
Method in brief: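 Growth of the mutant yeast strain after compound exposure, expressed as inhibition relative to vehicle-only controls.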

[13] = NCI Yeast Anticancer Drug Screen. Data for the sgs1 strain (AID 173);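 also: 0% = growth of vehicle-only control cultures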; details: S. cerevisiae sgs1 mutant, hits give high values
Method in brief: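 Growth of a yeast strain bearing a defined genetic alteration is measured after compound treatment. Inhibition is expressed relative to vehicle-only controls.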

[14] = NCI Yeast Anticancer Drug Screen. Data for the mlh1 rad18 strain (AID 175); details: S. cerevisiae mlh1 rad18 strain growth inhibition, hits give high values
Method in brief: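 Read-out is yeast growth inhibition, calculated against vehicle-only controls. The compound was applied to a strain engineered with DNA damage repair alterations.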

[15] = NCI Yeast Anticancer Drug Screen. Data for the rad18 strain (AID 177); details: S. cerevisiae rad18 mutant growth inhibition, hits give high values
Method in brief: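 Growth of the mutant yeast strain after compound exposure, normalised to vehicle-only cultures.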

[16] = NCI Yeast Anticancer Drug Screen. Data for the rad14 strain (AID 159);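 also: 0% = growth of vehicle-treated control cultures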; details: S. cerevisiae rad14 strain growth inhibition, hits give high values
Method in brief: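 Inhibition of growth is reported for a repair-deficient yeast mutant following compound treatment, calculated relative to cultures that received vehicle.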

[17] = at 5.0 µM (retest, dose inferred, filed as 0.5)
[18] = at 50.0 µM (retest, dose inferred, filed as 5.0)

Measured: growth inhibition

CC(C)OC(=O)NNc1c(Cl)cc(Cl)cc1Cl
inactive: [1]; at 1.2 µM -2% | [1]; at 3.7 µM -2% | [1]; at 11.0 µM 2% | [1]; at 33.0 µM 6% | [1]; at 100.0 µM 5% | [2]; at 1.2 µM -2% | [2]; at 3.7 µM -3% | [2]; at 11.0 µM -4% | [2]; at 33.0 µM -3% | [2]; at 100.0 µM -5% | [3]; at 1.2 µM 10% | [3]; at 3.7 µM 31% | [3]; at 11.0 µM 49% | [4]; at 1.2 µM -2% | [4]; at 3.7 µM -2% | [4]; at 11.0 µM 2% | [4]; at 33.0 µM 8% | [4]; at 100.0 µM 5% | [5]; at 1.2 µM -2% | [5]; at 3.7 µM 7% | [5]; [17] 18% | [5]; at 11.0 µM 18% | [5]; at 33.0 µM 16% | [5]; [18] 28% | [5]; at 50.0 µM 2.75% | [5]; at 100.0 µM 13% | [6]; at 1.2 µM -3% | [6]; at 3.7 µM -3% | [6]; [17] 0% | [6]; at 11.0 µM 0% | [6]; at 33.0 µM 1% | [6]; [18] 10% | [6]; at 50.0 µM 3.15% | [6]; at 100.0 µM 0% | [7]; [17] 4% | [7]; [18] 24% | [7]; at 50.0 µM 15.2% | [8]; at 1.2 µM 1% | [8]; at 3.7 µM 5% | [8]; at 11.0 µM 14% | [8]; at 33.0 µM 19% | [8]; at 100.0 µM 18% | [9]; [17] 14% | [9]; [18] 21% | [9]; at 50.0 µM 12.3% | [10]; at 1.2 µM 26% | [10]; at 3.7 µM 38% | [10]; [17] 36% | [10]; at 11.0 µM 58% | [11]; at 1.2 µM 2% | [11]; at 3.7 µM 3% | [11]; at 11.0 µM 2% | [11]; at 33.0 µM 9% | [11]; at 100.0 µM 17% | [12]; at 1.2 µM -2% | [12]; at 3.7 µM -1% | [12]; at 11.0 µM 4% | [12]; at 33.0 µM 8% | [12]; at 100.0 µM 8% | [13]; at 1.2 µM -3% | [13]; at 3.7 µM -2% | [13]; at 11.0 µM 0% | [13]; at 33.0 µM 8% | [13]; at 100.0 µM 9% | [14]; [17] 10% | [14]; [18] 38% | [14]; at 50.0 µM 24.9% | [15]; at 1.2 µM 0% | [15]; at 3.7 µM 15% | [15]; at 11.0 µM 33% | [15]; at 33.0 µM 40% | [15]; at 100.0 µM 27%
active: [3]; at 33.0 µM 74% | [3]; at 100.0 µM 79% | [10]; at 33.0 µM 76% | [10]; [18] 82% | [10]; at 50.0 µM 93.2% | [10]; at 100.0 µM 81%

CC1(C)CC(=O)C(C(=O)Nc2cccs2)=C(O)C1
active: [1]; at 100.0 µM 99% | [2]; at 100.0 µM 99% | [3]; at 100.0 µM 98% | [4]; at 33.0 µM 92% | [4]; at 100.0 µM 98% | [5]; at 33.0 µM 70% | [5]; at 50.0 µM 88.8% | [5]; at 100.0 µM 98% | [6]; at 33.0 µM 78% | [6]; at 50.0 µM 93% | [6]; at 100.0 µM 98% | [16]; at 33.0 µM 92% | [16]; at 100.0 µM 98% | [7]; at 50.0 µM 93.3% | [8]; at 100.0 µM 99% | [10]; at 33.0 µM 82% | [10]; [18] 70% | [10]; at 50.0 µM 90.8% | [10]; at 100.0 µM 99% | [11]; at 100.0 µM 99% | [12]; at 33.0 µM 92% | [12]; at 100.0 µM 99% | [13]; at 33.0 µM 88% | [13]; at 100.0 µM 99% | [14]; at 50.0 µM 90.4%
inactive: [1]; at 1.2 µM -8% | [1]; at 3.7 µM 7% | [1]; at 11.0 µM 17% | [1]; at 33.0 µM 64% | [2]; at 1.2 µM 21% | [2]; at 3.7 µM 28% | [2]; at 11.0 µM 23% | [2]; at 33.0 µM 50% | [3]; at 1.2 µM -56% | [3]; at 3.7 µM -63% | [3]; at 11.0 µM -53% | [3]; at 33.0 µM 18% | [4]; at 1.2 µM 10% | [4]; at 3.7 µM 18% | [4]; at 11.0 µM 35% | [5]; at 1.2 µM 14% | [5]; at 3.7 µM 16% | [5]; [17] 26% | [5]; at 11.0 µM 18% | [5]; [18] 42% | [6]; at 1.2 µM 3% | [6]; at 3.7 µM -18% | [6]; [17] 6% | [6]; at 11.0 µM 20% | [6]; [18] 49% | [16]; at 1.2 µM -10% | [16]; at 3.7 µM 2% | [16]; at 11.0 µM 10% | [7]; [17] -5% | [7]; [18] 61% | [8]; at 1.2 µM 15% | [8]; at 3.7 µM 26% | [8]; at 11.0 µM 29% | [8]; at 33.0 µM 63% | [10]; at 1.2 µM 26% | [10]; at 3.7 µM 23% | [10]; [17] 16% | [10]; at 11.0 µM 41% | [11]; at 1.2 µM 4% | [11]; at 3.7 µM 14% | [11]; at 11.0 µM 17% | [11]; at 33.0 µM 60% | [12]; at 1.2 µM 1% | [12]; at 3.7 µM 4% | [12]; at 11.0 µM 30% | [13]; at 1.2 µM 8% | [13]; at 3.7 µM 23% | [13]; at 11.0 µM 38% | [14]; [17] -36% | [14]; [18] 2%
